Experimental data published in PubChem BioAssay AID1159580 (chemical genetic matrix, 2015).
In all, about 5,500 compounds went through this assay and about 2,000 (36%) were called active. Not shown: some 18% with an inconclusive outcome. Cut-off read from the data, not from the text of the source: active = normalized growth mostly below about 0.91 (no sharp cut-off); inconclusive = no clear call, values can overlap the other calls; inactive = mostly above about 0.92. This is one part of the list.

Assay: chemical genetic growth profiling, strain panel (AID 1159580);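 note: tested at 20 µM; growth read once vehicle control cultures reached saturation at 30 °C; 1 = growth at the plate median or of vehicle wells; lower values mean less growth of the strain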
Settings: S. cerevisiae deletion strains, growth OD

Measured: normalized growth

O=C(O)/C=C/c1cnc[nH]1
inactive: locus YAL040C, strain CLN3, active compounds read low 1.01 | locus YCL061C, strain MRC1 (second series), active compounds read low 1.01 | locus YDR150W, strain NUM1, active compounds read low 1.02 | locus YDR363W, strain ESC2, active compounds read low 1.03 | locus YER002W, strain NOP16, active compounds read low 1 | locus YJR075W, strain HOC1, active compounds read low 1.02 | locus YMR263W, strain SAP30, active compounds read low 1.01 | locus YMR307W, strain GAS1, active compounds read low 1.01 | locus YNL128W, strain TEP1, active compounds read low 1.01 | locus YNL153C, strain GIM3, active compounds read low 1.03 | locus YNL175C, strain NOP13, active compounds read low 0.997 | locus YNL197C, strain WHI3, active compounds read low 0.994 | locus YNL224C, strain SQS1, active compounds read low 0.984 | locus YNL322C, strain KRE1, active compounds read low 1.03 | locus YOR083W, strain WHI5 (second series), active compounds read low 1.01 | locus YPL241C, strain CIN2, active compounds read low 1.01
